# From the supplement of paper PMC9694430
# Assays:
# Experiment in all cases: thermal shift delta Tm vs DMSO control; higher = stronger stabilization (binding)
# Conditions in all cases: 12.5 µM; protein concentration 2 µM
# LOC_OS01G01410-cb001 = system: LOC_OS01G01410-cb001
# Procedure, shortened: (§1)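 Rice kinase domain constructs were expressed in E. coli, purified, and tested by differential scanning fluorimetry with compound added in DMSO. Each well of a 96-well plate held 19.5 μl of 2 μM kinase in 100 mM potassium phosphate pH 7.5, 150 mM NaCl, 10% glycerol and 5 × SYPRO Orange, and fluorescence was read from 25°C to 95°C at 0.05°C/s. The melting temperature shift is the mean of triplicates, taken against protein with DMSO alone after Boltzmann fitting.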
# LOC_OS01G02750-cb003 = system: LOC_OS01G02750-cb003
# Procedure, shortened: as §1
# LOC_OS01G10900-cb004 = system: LOC_OS01G10900-cb004
# Procedure, shortened: as §1
# LOC_OS01G13800-cb001 = system: LOC_OS01G13800-cb001
# Procedure, shortened: as §1
# LOC_OS01G14860-cb001 = system: LOC_OS01G14860-cb001
# Procedure, shortened: as §1
# LOC_OS01G21960-cb002 = system: LOC_OS01G21960-cb002
# Procedure, shortened: as §1
# LOC_OS01G39600-cb002 = system: LOC_OS01G39600-cb002
# Procedure, shortened: as §1
# LOC_OS01G48390-cb002 = system: LOC_OS01G48390-cb002
# Procedure, shortened: as §1
# LOC_OS01G51400-cb002 = system: LOC_OS01G51400-cb002
# Procedure, shortened: as §1
# LOC_OS01G52050-cb004 = system: T1, LOC_OS01G52050-cb004
# T1 sequence (whole entry): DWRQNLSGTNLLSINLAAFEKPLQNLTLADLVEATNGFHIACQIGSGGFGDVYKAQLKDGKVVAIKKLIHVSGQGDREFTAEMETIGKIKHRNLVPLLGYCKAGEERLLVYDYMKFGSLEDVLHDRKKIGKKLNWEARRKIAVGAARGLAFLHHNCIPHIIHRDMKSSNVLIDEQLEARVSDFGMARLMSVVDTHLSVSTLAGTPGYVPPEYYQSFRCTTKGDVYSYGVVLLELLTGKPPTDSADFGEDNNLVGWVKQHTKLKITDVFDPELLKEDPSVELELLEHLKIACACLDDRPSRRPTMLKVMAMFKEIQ
# Procedure, shortened: as §1
SMILES,thermal shift delta Tm (LOC_OS01G01410-cb001) [°C],thermal shift delta Tm (LOC_OS01G02750-cb003) [°C],thermal shift delta Tm (LOC_OS01G10900-cb004) [°C],thermal shift delta Tm (LOC_OS01G13800-cb001) [°C],thermal shift delta Tm (LOC_OS01G14860-cb001) [°C],thermal shift delta Tm (LOC_OS01G21960-cb002) [°C],thermal shift delta Tm (LOC_OS01G39600-cb002) [°C],thermal shift delta Tm (LOC_OS01G48390-cb002) [°C],thermal shift delta Tm (LOC_OS01G51400-cb002) [°C],thermal shift delta Tm (LOC_OS01G52050-cb004) [°C]
CCN(C)S(=O)(=O)Nc1ccc(F)c(C(=O)c2c[nH]c3ncc(-c4cnc(C5CC5)nc4)cc23)c1F,1.92,0.92,1.18,0.03,2.04,0.51,3.55,1.01,0.11,0.72
NC(=O)c1ncn([C@@H]2O[C@H](CO)[C@@H](O)[C@H]2O)c1N [AICAR (Acadesine)],0.45,1.18,0.56,0.52,0.07,0.94,-0.35,0.6,0.32,0.33
COc1ccc(-c2nc(N3CCOCC3)c3sc(CN(C)c4ncc(C(=O)NO)cn4)cc3n2)cn1,0.62,1.67,0.67,0.23,0.42,0.88,0.28,0.53,0.43,-0.17
CS(=O)(=O)N1CCN(Cc2cc3nc(-c4cccc5[nH]ncc45)nc(N4CCOCC4)c3s2)CC1 [Pictilisib (GDC-0941)],1.2,0.47,0.85,0.43,1.21,0.24,0.57,2.14,-0.08,-0.11
Cc1nc2ccc(-n3ncc(C(=O)c4cc5ccccc5[nH]4)c3N)cc2[nH]1,0.79,1.12,0.9,0,0.41,-0.17,0.82,1.08,0.05,1.9
CCn1nc(C2CCN(C(=O)CCO)CC2)nc1-c1cnc(N)c(-c2nnc(C(C)(C)C)o2)n1,0.39,0.51,0.81,0.46,2.91,1.09,2.31,0.07,-0.09,1.14
COc1cc2ncc(-c3ccccc3)nc2cc1OC [Tyrphostin AG 1296],2.03,1.6,0.44,-0.26,0.28,0,0.47,0.55,0.63,1.69
"Cc1[nH]c(/C=C2\C(=O)Nc3ccccc32)c(C)c1CCC(=O)O [Orantinib (TSU-68, SU6668)]",4.79,1.43,0.18,0.08,1.9,2.76,6.8,1.34,0.2,3.61
COc1ccc(COc2cc3oc(=O)c4cc(C(C)O)ccc4c3cc2OC)cc1 (stereo not given) [Palomid 529 (P529)],0.67,0.16,1.07,0.03,0.14,0.64,-0.21,0.4,0,0.04
